Test results taken from PubChem BioAssay (EPA / NIEHS).
Active and inactive are the calls of the source. Rule for the calls: active = hit-call score of the fitted dose curve at least 0.9, where 1 is the maximum; inactive = score below 0.9.

Assays:
Settings in all cases: mRNA level, 48 h; actives raise or lower the signal
[1] = read-out: Glutathione S-transferase M3 (GSTM3), GSTM3 (gene 2947); test: LTEA_HepaRG_GSTM3: Life Technologies and Expression Analysis (LTEA) Assay for Glutathione S-transferase M3 (GSTM3) using HepaRG (AID 2283501)
Procedure, shortened: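 Changes in GSTM3 expression, an oxidative-stress marker, were scored by bidirectional curve fitting against 0.5% DMSO vehicle. Human HepaRG cultures received chemicals for 48 h in duplicate, highest concentration 100 uM with half-log dilutions.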

[2] = read-out: Heat shock 70 kDa protein 1 (HSPA1A), gene 3303; test: LTEA_HepaRG_HSPA1A: Life Technologies and Expression Analysis (LTEA) Assay for Heat shock 70 kDa protein 1 (HSPA1A) using HepaRG (AID 2283502)
Procedure, shortened: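 HSPA1A expression measured by qRT-PCR with ACTB/GAPDH/POLR2A normalization; curves fitted in both directions relative to DMSO vehicle. Exposure: 48 h in HepaRG cells, duplicate 8-point half-log series from 100 uM, 0.5% DMSO, serum-free induction medium.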

[3] = read-out: 3-Hydroxy-3-Methylglutaryl-CoA Synthase 2 (HMGCS2), HMGCS2 (gene 3158); test: LTEA_HepaRG_HMGCS2: Life Technologies and Expression Analysis (LTEA) Assay for 3-Hydroxy-3-Methylglutaryl-CoA Synthase 2 (HMGCS2) using HepaRG (AID 2283504)
Procedure, shortened: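 Expression of HMGCS2 in human HepaRG liver cells is measured by qRT-PCR 48 h after dosing (highest 100 uM, half-log series, 0.5% DMSO). Values come from bidirectional concentration-response fitting with DMSO as baseline.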

HGF (gene 3082) = test: LTEA_HepaRG_HGF: Life Technologies and Expression Analysis (LTEA) Assay for Hepatocyte Growth Facto (HGF) using HepaRG (AID 2283505)
Procedure, shortened: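 Gain or loss of HGF mRNA in human HepaRG liver cells after 48 h chemical exposure; eight concentrations up to 100 uM with 0.5% DMSO vehicle, quantified by TaqMan qRT-PCR.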

[4] = read-out: Insulin Like Growth Factor 1 (IGF1), IGF1 (gene 3479); test: LTEA_HepaRG_IGF1: Life Technologies and Expression Analysis (LTEA) Assay for Insulin Like Growth Factor 1 (IGF1) using HepaRG (AID 2283506)
Procedure, shortened: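 Expression measured by TaqMan qRT-PCR on a Fluidigm array, with three housekeeping genes for normalisation, after 48 h treatment of HepaRG cells. Top concentration 100 uM with half-log steps, 0.5% DMSO vehicle, bidirectional fit.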

[5] = read-out: Intercellular Adhesion Molecule 1 (ICAM1), ICAM1 (gene 3383); test: LTEA_HepaRG_ICAM1: Life Technologies and Expression Analysis (LTEA) Assay for Intercellular Adhesion Molecule 1 (ICAM1) using HepaRG (AID 2283507)
Procedure, shortened: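 Gain or loss of transcript in HepaRG hepatic cells is quantified by qRT-PCR after 48 h chemical exposure (up to 100 uM, half-log steps), with DMSO as baseline.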

[6] = read-out: Insulin-like growth factor-binding protein 1 (IGFBP1), IGFBP1 (gene 3484); test: LTEA_HepaRG_IGFBP1: Life Technologies and Expression Analysis (LTEA) Assay for Insulin-like growth factor-binding protein 1 (IGFBP1) using HepaRG (AID 2283508)
Procedure, shortened: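 mRNA induction or loss was quantified by qRT-PCR after 48 h chemical exposure of human HepaRG cells, with 0.5% DMSO as vehicle and baseline. Concentration-response over eight points up to 100 uM.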

[7] = read-out: Interleukin 6 (IL6), IL6 (gene 3569); test: LTEA_HepaRG_IL6: Life Technologies and Expression Analysis (LTEA) Assay for Interleukin 6 (IL6) using HepaRG (AID 2283509)
Procedure, shortened: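 Transcript levels, normalized to three housekeeping genes, were quantified by qRT-PCR after 48 h chemical treatment of HepaRG cells. Eight-point half-log series from 100 uM in 0.5% DMSO, duplicates. Fitted both directions against DMSO baseline.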

[8] = read-out: Interleukin 6 Receptor (IL6R), IL6R (gene 3570); test: LTEA_HepaRG_IL6R: Life Technologies and Expression Analysis (LTEA) Assay for Interleukin 6 Receptor (IL6R) using HepaRG (AID 2283510)
Procedure, shortened: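 IL6R transcript level by qRT-PCR after 48 h chemical exposure (8-point, half-log, max 100 uM, 0.5% DMSO vehicle) of HepaRG cells in serum-free induction medium. Normalized to three housekeeping genes; curves fitted in both directions relative to DMSO.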

[9] = read-out: Potassium channel subfamily K member 1 (KCNK1), KCNK1 (gene 3775); test: LTEA_HepaRG_KCNK1: Life Technologies and Expression Analysis (LTEA) Assay for Potassium channel subfamily K member 1 (KCNK1) using HepaRG (AID 2283511)
Procedure, shortened: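 KCNK1 transcript measured by TaqMan qRT-PCR against three housekeeping genes, after HepaRG cells were treated 48 h with eight half-log concentrations (top 100 uM, 0.5% DMSO). Curves fitted bidirectionally relative to vehicle.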

[10] = read-out: Keratin 19 (KRT19), KRT19 (gene 3880); test: LTEA_HepaRG_KRT19: Life Technologies and Expression Analysis (LTEA) Assay for Keratin 19 (KRT19) using HepaRG (AID 2283512)
Procedure, shortened: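 Gene-expression endpoint in the human liver line HepaRG after 48 h exposure to up to 100 uM test chemical with 0.5% DMSO vehicle; KRT19 mRNA by qRT-PCR, analyzed bidirectionally versus DMSO.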

[11] = read-out: JUN Transcription Factor, JUN (gene 3725); test: LTEA_HepaRG_JUN: Life Technologies and Expression Analysis (LTEA) Assay for JUN Transcription Factor using HepaRG (AID 2283513)
Procedure, shortened: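 mRNA measured by TaqMan qRT-PCR after 48 h chemical exposure of HepaRG cultures; normalization to three housekeeping genes. Duplicate eight-point half-log curves from 100 uM in 0.5% DMSO; gain or loss fitted against DMSO baseline.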

[12] = read-out: Lipase C (LIPC), LIPC (gene 3990); test: LTEA_HepaRG_LIPC: Life Technologies and Expression Analysis (LTEA) Assay for Lipase C (LIPC) using HepaRG (AID 2283514)
Procedure, shortened: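 LIPC expression was quantified by qRT-PCR against three housekeeping genes (ACTB, GAPDH, POLR2A). Differentiated human HepaRG cells received eight half-log doses (top 100 uM, 0.5% DMSO) in duplicate for 48 h; fitting bidirectional relative to DMSO.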

[13] = read-out: Lipoprotein lipase (LPL), LPL (gene 4023); test: LTEA_HepaRG_LPL: Life Technologies and Expression Analysis (LTEA) Assay for Lipoprotein lipase (LPL) using HepaRG (AID 2283515)
Procedure, shortened: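 LPL transcript levels quantified by TaqMan qRT-PCR against three housekeeping genes after 48 h chemical treatment of HepaRG cells. Eight-point half-log series from 100 uM in 0.5% DMSO, tested in duplicate; bidirectional fitting versus vehicle.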

[14] = read-out: MicroRNA 122 (MIR122), gene 406906; test: LTEA_HepaRG_MIR122: Life Technologies and Expression Analysis (LTEA) Assay for MicroRNA 122 (MIR122) using HepaRG (AID 2283516); note: the transcript read is the microRNA miR-122
Procedure, shortened: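 Expression measured by microfluidic qRT-PCR with three housekeeping genes for normalisation, after 48 h treatment of HepaRG cultures. Eight concentrations (top 100 uM, half-log steps, 0.5% DMSO vehicle) in duplicate; gain or loss fitted relative to vehicle.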

[15] = read-out: matrix metalloproteinase-10 (MMP10), MMP10 (gene 4319); test: LTEA_HepaRG_MMP10: Life Technologies and Expression Analysis (LTEA) Assay for matrix metalloproteinase-10 (MMP10) using HepaRG (AID 2283517)
Procedure, shortened: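 Expression measured by TaqMan qRT-PCR with ACTB/GAPDH/POLR2A normalisation after 48 h chemical exposure of HepaRG cells. Eight half-log concentrations, top 100 uM, 0.5% DMSO vehicle, duplicates; gain or loss fitted against vehicle.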

MYC, MYC (gene 4609) = test: LTEA_HepaRG_MYC: Life Technologies and Expression Analysis (LTEA) Assay for MYC using HepaRG (AID 2283518)
Procedure, shortened: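 Cells are thawed, plated and cultured 48 h, then treated for 48 h with test chemicals (eight half-log concentrations from 100 uM, 0.5% DMSO vehicle). RNA is isolated and MYC expression quantified by qRT-PCR against three housekeeping genes.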

[16] = read-out: matrix metalloproteinase-3 (MMP3), MMP3 (gene 4314); test: LTEA_HepaRG_MMP3: Life Technologies and Expression Analysis (LTEA) Assay for matrix metalloproteinase-3 (MMP3) using HepaRG (AID 2283519)
Procedure, shortened: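 Fluidigm-based TaqMan qRT-PCR, normalized to ACTB, GAPDH and POLR2A and fitted bidirectionally versus 0.5% DMSO, measured transcript levels. Treatment: duplicate 48 h exposures of HepaRG cells, ~100,000/well, to eight half-log concentrations topping at 100 uM.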

[17] = read-out: Paternally Expressed 10 (PEG10), PEG10 (gene 23089); test: LTEA_HepaRG_PEG10: Life Technologies and Expression Analysis (LTEA) Assay for Paternally Expressed 10 (PEG10) using HepaRG (AID 2283520)
Procedure, shortened: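 PEG10 transcript measured by Fluidigm qRT-PCR, normalized to three housekeeping genes, in HepaRG cells treated 48 h (highest 100 uM, half-log steps, 0.5% DMSO vehicle). Cells plated 48 h before switching to serum-free induction medium.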

[18] = read-out: Protein phosphatase 2A (PPP2R4), PTPA (gene 5524); test: LTEA_HepaRG_PPP2R4: Life Technologies and Expression Analysis (LTEA) Assay for Protein phosphatase 2A (PPP2R4) using HepaRG (AID 2283522)
Procedure, shortened: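 Expression was quantified by Fluidigm qRT-PCR normalised to three housekeeping genes after 48 h treatment. Human HepaRG cells received an 8-point series from 100 µM downward by half-logs, in duplicate with 0.5% DMSO vehicle and 1 mM phenobarbital as induction control.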

Measured: outcome

O=C(CCl)c1ccccc1
inactive: all assays above

N#CCCCCC#N
inactive: all assays above

O=[N+]([O-])c1ccc(Cl)cc1
inactive: all assays above
